PL biosyn Enam = blocks phospholipid synthesis in CHO cells, Enamine compounds; ZR-82 CHO cells, pyrene fatty acid UV survival, CellTiter Blue; peroxisome-deficient CHO-K1 mutant line; plus DGAT-1, DGAT-2 and ACAT inhibitors; calls only at 10 µM; 0.4% of 20,000 active;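 active = cell survival signal 2 SD away from solvent-only control wells, confirmed on one or two retests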;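 also: 3 h compound exposure then viability read about one day after UV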
Large screens that a line does not name were inactive. The full list was thinned out, with hits kept by preference.

Oc1ccc2ccccc2c1N=Nc1ccc2c(c1)OCCO2	PL biosyn Enam active
CC(NP1(=O)C=C(c2ccccc2)OC(c2ccccc2)=C1)C1CC2CCC1C2 (centres undefined)	none
O=C1CCCC(O)=C1N=Nc1ccc2c(c1)OCO2	none
Cc1[nH]c2ccccc2c1N=Nc1c(C)n(C)n(-c2ccccc2)c1=O	none
Nc1cc(S(=O)(=O)C(F)F)ccc1Cl	none
CC(=O)Nc1sc(C)c(C)c1C(=O)OC(C)C(=O)NC(C)C1CC2CCC1C2 (centres undefined)	none
Cc1nc(N)sc1C	none
c1ccc2c(c1)nc1[nH]nc(SCc3nnc(-c4cc5c(s4)CCCC5)o3)n12	none
C/C(=N\NC(=S)NC1CCCCC1)c1cccs1	PL biosyn Enam active
N=C1C(c2nc3ccccc3s2)=C(O)CN1CC12CC3CC(CC(C3)C1)C2	none
O=[N+]([O-])c1ccc(N2CCN(CCO)CC2)cc1SCCO	none
COc1ccc(OC)c(N=Nc2c(C)nn(-c3ccccc3)c2N)c1	none
Fc1ccc(NC(=S)Nc2ccc(Cl)c(C(F)(F)F)c2)cc1Cl	none
CCN(CC)c1ccc2c(c1)OC(=O)N(c1ccc(Cl)c(Cl)c1)P2(=Nc1ccc([N+](=O)[O-])cc1)N(CC)CC (centres undefined)	none
O=S1(=O)CC/C(=N/Nc2nc3ccccc3s2)c2cc(F)ccc21	PL biosyn Enam active
CN1CCN(NC(=S)N=P(c2ccccc2)(N2CCOCC2)C(C)(C)C)CC1 (centres undefined)	none
COCCn1c(O)c(C=Nc2c(C)nn(C)c2C)c(=O)[nH]c1=S	none
C=CCn1c(SCc2cn3ccsc3n2)nc2sc3c(c2c1=O)CCC(C)C3 (centres undefined)	none
Cc1cc(CSc2nnc(-c3sc4ccccc4c3Cl)o2)no1	none
O=S(=O)(Nc1ccc2c(c1)CCC2)c1ccc(F)cc1	none
c1ccc2c(c1)CC/C(=N\Nc1nc3ccccc3s1)C2	none
CN=c1scc(-c2ccc(OC(F)F)cc2)n1/N=C/c1cc(OC)c(O)c(OC)c1	none
Clc1ccc(NN=C2c3ccccc3-c3ccccc32)cc1Cl	none
Oc1ccc(/C=N/N=C/C2=C(N3CCOCC3)C(=C\c3ccccc3)/CC2)c(O)c1	none
Cc1cc(C(C)(C)C)cc(C)c1C[n+]1ccc2ccccc2c1	PL biosyn Enam active
NC(c1ccc(Cl)cc1)C1CC1 (centres undefined)	none
COP1(=S)/C(=C2/N(C)c3ccccc3C2(C)C)C=Nc2c1c(C)nn2-c1ccccc1 (centres undefined)	none
CN(C)c1ccc(N=Nc2ccc(SC(F)(F)F)cc2[N+](=O)[O-])cc1	none
CCN(CC)S(=O)(=O)c1ccc(N=Nc2sc(N)nc2C)cc1	none
O=S(=O)(NC(=S)NC1CCCCC1)c1cccs1	none
COc1ccc(-c2nnc3n2N=C2CCCCC2S3)c(OC)c1 (centres undefined)	none
Cc1nc(N)sc1N=Nc1ccc(Br)cc1	PL biosyn Enam active
O=[N+]([O-])c1ccc(Sc2n[nH]c(-c3ccncc3)n2)c([N+](=O)[O-])c1	none
COC(=O)c1c(NC(=O)C(=O)Nc2sc3c(c2C(=O)OC)CCCC3)sc2c1CCCC2	none
O=C(NNc1ccnc2cc(Cl)ccc12)c1ccc(=O)[nH]n1	none
CN1/C(=C2\C=NN(c3ccccc3)P2(=Nc2ccc([N+](=O)[O-])cc2)N2CCCCC2)C(C)(C)c2ccccc21 (centres undefined)	none
O=[N+]([O-])c1ccc(N2CCNCC2)c(S(=O)(=O)N2CCOCC2)c1	none
C(=N\N(c1ccccc1)c1ccccc1)/c1cn(-c2ccccc2)nc1-c1cc2ccccc2o1	none
O=C(N1CCN(C(=O)C23CCC4CC(CC(C4)C2)C3)CC1)C12CCC3CC(CC(C3)C1)C2	none
Cc1n[nH]c(=S)n(/N=C/C2=CCC3CC2C3(C)C)c1=O (centres undefined)	none
Oc1ccc2ccccc2c1N=Nc1ncn[nH]1	none
CN=c1scc(-c2ccc(F)cc2)n1/N=C(\C)c1ccc(O)cc1O	none
C(=N\Nc1ccc(N2CCOCC2)nn1)/C1=C(N2CCOCC2)C(=C/c2ccccc2)/CC1	none
S=C(NNc1ccnc2cc(Cl)ccc12)Nc1ccc(Cl)cc1Cl	PL biosyn Enam active
Cc1nn(-c2ccccc2)c(N)c1N=Nc1ccccc1OC(F)F	PL biosyn Enam active
c1cc[n+](Cc2cn3ccccc3n2)cc1	none
Cn1/c(=N/N=C/c2cn(-c3ccccc3)nc2-c2cc3ccccc3o2)sc2ccccc21	none
O=C1NC2(CCCCC2)C(=O)N1CN1CCN(S(=O)(=O)c2ccc3c(c2)OCCCO3)CC1	none
O=[N+]([O-])c1ccc(N2CCNCC2)cc1NC1C2CC3CC(C2)CC1C3 (centres undefined)	PL biosyn Enam active
CSc1ccc(C=Nc2ccc(-c3nnc4n3CCCCC4)cc2)cc1	none
Cc1[nH]c2ccccc2c1N=Nc1cccnc1	none
FC(F)(F)c1ccc2c(c1)nc(-c1ccc(Oc3ccccc3)cc1)c1nccn12	none
Cc1cc(C(C)(C)C)cc(C)c1CSc1ncnc2ccccc12	none
O=C1Nc2ccccc2/C1=N\N=C\C1=C(N2CCOCC2)C(=C\c2ccccc2)/CC1	PL biosyn Enam active
O=[N+]([O-])c1ccc(N=Nc2ccc(N(CCO)CC(F)(F)C(F)F)cc2)c(Cl)c1	PL biosyn Enam active
COc1cc(C2NC(=O)NC3=C2C(=O)CCC3)cc(OC)c1OC (centres undefined)	none
c1ccc2sc(NN=C3CCCCCC3)nc2c1	none
O=C1NC2=C(C(=O)CCC2)C(c2ccc3c(c2)OCO3)N1 (centres undefined)	none
Cc1nn(-c2ccccc2)c(N)c1N=Nc1ccc2ccccc2c1	none
CC1=C/C(=N\Nc2ccc(S(N)(=O)=O)cc2[N+](=O)[O-])CC(C)(C)C1	none
Cc1cc(C(C)(C)C)cc(C)c1CSc1nc(=S)c2ccccc2[nH]1	none
S=C(NN=C1C2CC3CC(C2)CC1C3)Nc1ccc(Cl)c(Cl)c1	none
Cc1[nH]c2ccccc2c1N=Nc1ccc(F)cc1	PL biosyn Enam active
Clc1cccc(NN=C2c3ccccc3-c3ccccc32)c1	PL biosyn Enam active
C(=C\c1cn(-c2ccccc2)nc1-c1cc2ccccc2o1)/c1nc2ccccc2s1	PL biosyn Enam active
Nc1nc(-c2cccs2)cc(C(F)(F)F)n1	none
NC(=O)c1ccsc1NC(=O)COC(=O)c1ccc([N+](=O)[O-])s1	none
C#CCOc1ccc2ccccc2c1Br	none
Clc1ccccc1NN=C1c2ccccc2-c2ccccc21	none
O=C(COC(=O)c1ccc([N+](=O)[O-])s1)c1ccc(Br)s1	none
C=CCNC(=S)N/N=C1\CCS(=O)(=O)c2ccccc21	none
O=S(=O)(Nc1ccc2c(c1)OCCO2)c1ccc2c(c1)CCCC2	none
NC(=O)N/N=C1\CCS(=O)(=O)c2ccc(F)cc21	none
NC(N)=NC(N)=Nc1ccc(F)c(Cl)c1	none
O=S1(=O)CC/C(=N/Nc2ccc(Cl)cc2)c2cc(F)ccc21	PL biosyn Enam active
O=S(=O)(Nc1ccc2c(c1)CCC2)c1ccc(Br)cc1	PL biosyn Enam active
Oc1ccc(N=Nc2ccc3c(c2)OCCO3)c2ncccc12	none
Cc1[nH]c2ccccc2c1N=Nc1ccc2c(c1)OCO2	PL biosyn Enam active
S=C(NNc1ccnc2cc(Cl)ccc12)NC1CCCCC1	none
CCNC(=S)N/N=C(\C)c1cccs1	none
O=C(CCCCC(=O)NN1C(=O)C2C3C=CC(C3)C2C1=O)NN1C(=O)C2C3C=CC(C3)C2C1=O (centres undefined)	none
Cc1ccc(C)c(S(=O)(=O)N2CC3(C)CC2CC(C)(C)C3)c1 (centres undefined)	none
CN=c1scc(-c2ccc(OC(F)F)cc2)n1/N=C(\C)c1ccc(O)cc1O	PL biosyn Enam active
FC(F)(F)c1cc(NC(=S)Nc2ccc(Cl)c(Cl)c2)ccc1Cl	PL biosyn Enam active
